In PubChem BioAssay (NCATS) one finds Potency and activity change, negative = cytotoxicity data, which are given here for 22 molecules.

What all share (test): Primary qHTS to identify gynecologic anti-cancer compounds using libraries of approved drugs and bioactive compounds (AID 1345084); also: nearly all actives have a fitted effect of over 55% in size
A general note: Quantitative high-throughput screening tests each substance at several concentrations.

The subject of one assay is CASKI. Conditions: Gynecologic cancer cell panel viability, ATPlite luminescence, 48 h; series mostly up to 57.5 µM. Put shortly: (§1)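 Cell viability after 48 h drug treatment, ATPlite luminescence readout; five doses.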
The test system of the next assay is Es-2. The settings on record: Gynecologic cancer cell panel viability, ATPlite luminescence, 48 h; series mostly up to 57.5 µM. Put shortly: as §1
Background: ATP-based viability assays read luminescence as a measure of living cells.

The test system of the next assay is HeLa. The settings on record: Gynecologic cancer cell panel viability, ATPlite luminescence, 48 h; series mostly up to 57.5 µM. Put shortly: as §1
A further assay deals with Hek293T. The settings on record: Gynecologic cancer cell panel viability, ATPlite luminescence, 48 h, control line for the selectivity index; series mostly up to 57.5 µM. Put shortly: as §1
The subject of another assay is JEG-3. Conditions: Gynecologic cancer cell panel viability, ATPlite luminescence, 48 h; series mostly up to 57.5 µM. In short, it runs like this: as §1
A further assay has as its system OV90. Conditions: Gynecologic cancer cell panel viability, ATPlite luminescence, 48 h; series mostly up to 57.5 µM. Put shortly:
as §1

In another assay the test system is PA-1. The settings on record: Gynecologic cancer cell panel viability, ATPlite luminescence, 48 h; series mostly up to 57.5 µM. Put shortly: as §1
In a further assay the test system is SKOV3. The settings on record: Gynecologic cancer cell panel viability, ATPlite luminescence, 48 h; series mostly up to 57.5 µM. Put shortly:
as §1

In another assay the test system is Tov-21-G. Conditions: Gynecologic cancer cell panel viability, ATPlite luminescence, 48 h; series mostly up to 57.5 µM. Put shortly: as §1
Another assay has as its system Tov112D. The settings on record: Gynecologic cancer cell panel viability, ATPlite luminescence, 48 h; series mostly up to 57.5 µM. In short, it runs like this:
as §1

Records with an inconclusive call do not appear. Values without a mark were called inactive. The source made the active and inactive calls. Calls follow the shape of the dose curve; as a rule, active = well fitted cell-killing curve with a large enough effect; inconclusive = small, poorly fitted or top-dose-only effect, or effect the other way; inactive = flat fitted curve, though single readings scatter. Where a SMILES comes first, the peptide text is derived from it. [ ]: non-standard residue; d: D form. pGlu = O=C1CC[C@@H](C(=O)O)N1
% is scaled to controls: 0 for no effect and ±100 for the full control effect; potency is read from the fitted curve at half-maximal effect.

In the case of `O=C(O)C1CCC1`, the Potency result in the assay with CASKI, with Es-2, with HeLa, in the assay on Hek293T, in the assay with JEG-3 and in the assay with OV90 was “inactive” throughout. Moreover, the Potency entry in the assay on PA-1, in the assay on SKOV3, in the assay with Tov-21-G and with Tov112D was “inactive” throughout.

As for `NS(=O)(=O)c1cc(C(=O)NN2C[C@H]3[C@H]4CCC(C4)[C@H]3C2)ccc1Cl`, the Potency result in the assay with CASKI, in the assay on Es-2, with HeLa, in the assay with Hek293T, in the assay with JEG-3 and with OV90 was “inactive” in each case. Moreover, the Potency entry with PA-1, in the assay with SKOV3, with Tov-21-G and in the assay with Tov112D was “inactive” in each case.

Turning to `CC(C)C[C@@H]1[C@H](c2ccccc2)OC(=O)N1CCCN1CCCCCC1`, the Potency result in the assay with CASKI, in the assay on Es-2, with HeLa, in the assay on Hek293T, in the assay with JEG-3 and in the assay with OV90 was “inactive” each time. Besides, the Potency result in the assay on PA-1, in the assay on SKOV3, in the assay with Tov-21-G and in the assay with Tov112D was “inactive” each time.

As for `CC(Oc1c(Cl)cccc1Cl)C1=NCCN1` (stereo not given), the Potency result in the assay with CASKI, in the assay on Es-2, in the assay with HeLa, with Hek293T, with JEG-3 and in the assay on OV90 was “inactive” throughout. For the same molecule, the Potency result in the assay on PA-1, in the assay on SKOV3, in the assay on Tov-21-G and in the assay on Tov112D was “inactive” in each case.

Take `O=C(O)CCCC[P+](c1ccccc1)(c1ccccc1)c1ccccc1`: the Potency entry in the assay with CASKI, with Es-2, in the assay with HeLa, with Hek293T, in the assay with JEG-3 and in the assay on OV90 was “inactive” in each case. For the same molecule, the Potency entry in the assay on PA-1, with SKOV3, in the assay with Tov-21-G and in the assay on Tov112D was “inactive” each time.

`CC(=O)O[C@H]1CC[C@@]2(C)C(=CC[C@@H]3[C@@H]2CC[C@]2(C)C(C(C)=O)=CC[C@@H]32)C1`: the Potency entry with CASKI, in the assay on Es-2, in the assay with HeLa, with Hek293T, in the assay on JEG-3 and in the assay on OV90 was “inactive” throughout. Besides, the Potency result in the assay with PA-1, in the assay with SKOV3, with Tov-21-G and with Tov112D was “inactive” each time.

For `CC1CN(c2cc3c(cc2F)c(=O)c(C(=O)O)cn3-c2ccc(F)cc2F)CCN1` (stereo not given), the Potency entry with CASKI and in the assay with Es-2 was “inactive” throughout. For the same molecule, the activity change, negative = cytotoxicity in the assay with HeLa was 5.19% [at 6.55 µM]; in the assay on Hek293T it was -5.43% [at 6.55 µM]; in the assay on JEG-3, 13.6% [at 6.55 µM]; in the assay on OV90, 18.6% [at 6.55 µM]; in the assay on PA-1 it was 6.96% [at 6.55 µM]; in the assay with SKOV3, -2.15% [at 6.55 µM]. Also, the activity change, negative = cytotoxicity is -0.759% [at 6.55 µM] with Tov-21-G and -5.84% [at 6.55 µM] with Tov112D.

With `CC(=O)O[C@@H]1C(=O)O[C@@H]2[C@H]1OC(=O)[C@@H]2OC(C)=O`, the Potency result in the assay with CASKI, in the assay on Es-2, with HeLa, in the assay on Hek293T, in the assay with JEG-3 and with OV90 was “inactive” throughout. Also, the Potency result in the assay with PA-1, with SKOV3, in the assay on Tov-21-G and in the assay with Tov112D was “inactive” in each case.

For the molecule `CC1(C)OC(=O)Nc2ccc(Br)cc21`, the Potency entry with CASKI, with Es-2, in the assay on Hek293T, with JEG-3, in the assay on OV90 and in the assay on PA-1 was “inactive” each time. In addition, the Potency entry with SKOV3, with Tov-21-G and with Tov112D was “inactive” in each case. The Potency with HeLa was 10 µM (active).

For `CN=C(N)NC(=O)Nc1c(C)cccc1C`, the Potency result in the assay on CASKI, with Es-2, with HeLa, in the assay with Hek293T, in the assay on JEG-3 and in the assay on OV90 was “inactive” throughout. In addition, the Potency result with PA-1, in the assay on SKOV3, in the assay on Tov-21-G and in the assay on Tov112D was “inactive” throughout.

On to `COc1ccc2nc(SCc3ncc(C)c(OC)c3C)[nH]c2c1`, for which the Potency entry in the assay with CASKI, in the assay with Es-2, in the assay with HeLa, in the assay with Hek293T, in the assay with JEG-3 and in the assay on OV90 was “inactive” throughout. The Potency entry in the assay with PA-1, in the assay on SKOV3, with Tov-21-G and in the assay with Tov112D was “inactive” each time.

As to `C#Cc1ccc(-c2ccccc2F)cc1`, the Potency entry in the assay on CASKI, with Es-2, with HeLa, in the assay with Hek293T, with JEG-3 and with OV90 was “inactive” in each case. Besides, the Potency entry in the assay with PA-1, in the assay on SKOV3, with Tov-21-G and in the assay on Tov112D was “inactive” each time.

For `CCCC(=O)Nc1ccc(O)c(C(C)=O)c1`, the Potency entry in the assay with CASKI, with Es-2, in the assay with HeLa, with Hek293T, in the assay on JEG-3 and in the assay with OV90 was “inactive” throughout. Further, the Potency entry with PA-1, with SKOV3, in the assay with Tov-21-G and with Tov112D was “inactive” each time.

As to `CC(=O)OCC[N+](C)(C)C`, the Potency result in the assay on CASKI, in the assay with Es-2, in the assay on HeLa, in the assay on Hek293T, in the assay on JEG-3 and with OV90 was “inactive” each time. The Potency entry in the assay with PA-1, with SKOV3, in the assay with Tov-21-G and in the assay on Tov112D was “inactive” each time.

Turning to `CCOC(=O)Cn1cccc1-c1nc(-c2ccc(OC)cc2)c(-c2ccc(OC)cc2)s1`, the Potency entry with CASKI, with Es-2, in the assay on HeLa, in the assay with Hek293T, with JEG-3 and in the assay with OV90 was “inactive” throughout. The Potency result in the assay on PA-1, in the assay with SKOV3, in the assay with Tov-21-G and in the assay with Tov112D was “inactive” in each case.

For `CN(CC1(C)CCCO1)S(=O)(=O)c1ccc(Cl)c(S(N)(=O)=O)c1` (stereo not given), the Potency result in the assay on CASKI, with Es-2, in the assay on HeLa, with Hek293T, in the assay on JEG-3 and in the assay with OV90 was “inactive” each time. The Potency entry with PA-1, in the assay with SKOV3, in the assay with Tov-21-G and in the assay on Tov112D was “inactive” each time.

As to `CC1CC(=O)NN=C1c1ccc(NCC(C)(C)NCC(O)COc2cc(Cl)ccc2C#N)cc1` (stereo not given), the Potency result in the assay on CASKI, with Es-2, in the assay with HeLa, in the assay with Hek293T, in the assay with JEG-3 and with OV90 was “inactive” throughout. The Potency entry with PA-1, in the assay with SKOV3, in the assay with Tov-21-G and with Tov112D was “inactive” throughout.

Regarding `CC(=O)Nc1c(I)c(NC(C)=O)c(I)c(C(=O)O)c1I`, the Potency result in the assay on CASKI, with Es-2, in the assay on HeLa, with Hek293T, with JEG-3 and in the assay on OV90 was “inactive” each time. Moreover, the Potency entry in the assay on PA-1, with SKOV3, in the assay on Tov-21-G and with Tov112D was “inactive” in each case.

Turning to `O=[N+]([O-])c1cncn1CCN1CCOCC1`, the Potency result in the assay on CASKI, in the assay on Es-2, in the assay with HeLa, in the assay on Hek293T, in the assay on JEG-3 and in the assay on OV90 was “inactive” throughout. Also, the Potency result with PA-1, in the assay with SKOV3, in the assay with Tov-21-G and with Tov112D was “inactive” throughout.

As to `CCNC(=O)[C@@H]1CCCN1C(=O)[C@H](CCCN=C(N)N)NC(=O)[C@H](CC(C)C)NC(=O)CNC(=O)[C@H](Cc1ccc(O)cc1)NC(=O)[C@H](CO)NC(=O)[C@H](Cc1c[nH]c2ccccc12)NC(=O)[C@H](Cc1cnc[nH]1)NC(=O)[C@@H]1CCC(=O)N1` ([pGlu]HWSYGLRP-NHEt), the Potency entry in the assay with CASKI, with Es-2, in the assay on HeLa, in the assay on Hek293T, with JEG-3 and with OV90 was “inactive” each time. The Potency result with PA-1, in the assay with SKOV3, in the assay with Tov-21-G and with Tov112D was “inactive” throughout.

As for `CC(=O)c1cc2ccccc2s1`, the Potency entry with CASKI, in the assay with Es-2, in the assay on HeLa, in the assay with Hek293T, in the assay on JEG-3 and in the assay with OV90 was “inactive” in each case. The Potency entry in the assay on PA-1, in the assay on SKOV3, with Tov-21-G and in the assay with Tov112D was “inactive” each time.

`Cc1ccc(CCn2c3c(c4cc(Cl)ccc42)CN(C)CC3)cn1`: the Potency entry in the assay with CASKI, with Es-2, in the assay on HeLa, in the assay with Hek293T, with JEG-3 and in the assay on OV90 was “inactive” in each case. Besides, the Potency result in the assay on PA-1, in the assay on SKOV3, with Tov-21-G and in the assay on Tov112D was “inactive” throughout.
